# PubChem BioAssay (NCI)
# Compounds without any hit were thinned out: in the full panel of roughly 79,000, 15% have a hit. Values without a mark were called inactive. Active and inactive are the calls of the source. Cut-off read from the data, not from the text of the source: active = growth inhibition above about 70%; inactive = the rest.
# Legend:
# [1] = NCI Yeast Anticancer Drug Screen. Data for the rad52 strain (AID 147);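 note: 0% = growth of vehicle-treated control cultures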; settings: S. cerevisiae rad52 mutant growth inhibition, stronger effect = higher value
# How it was run: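 The repair-mutant yeast strain was incubated with compounds, then growth was read and inhibition derived relative to vehicle.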
# [2] = NCI Yeast Anticancer Drug Screen. Data for the wt1 strain (AID 149);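 note: 0% = growth of vehicle-treated wt1 cultures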; settings: S. cerevisiae wt1 strain (SPY 50644) growth inhibition, stronger effect = higher value
# How it was run: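 Each compound is tested on wt1 yeast and the loss of growth versus vehicle gives the inhibition value.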
# [3] = NCI Yeast Anticancer Drug Screen. Data for the rad50EPP+ strain (AID 151);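 note: 0% = growth of vehicle-treated control cultures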; settings: S. cerevisiae rad50 mutant strain, stronger effect = higher value
# How it was run: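 Vehicle-normalised growth inhibition; rad50EPP+ yeast strain, altered in DNA damage repair, compound-treated.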
# [4] = NCI Yeast Anticancer Drug Screen. Data for the rad50 strain (AID 155);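 note: 0% = growth of vehicle-only cultures of the same strain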; settings: S. cerevisiae rad50 strain growth inhibition, stronger effect = higher value
# How it was run: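 Vehicle-treated cultures provide the reference for the growth inhibition reported for compound-exposed, repair-deficient yeast.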
# [5] = NCI Yeast Anticancer Drug Screen. Data for the mec2-1 strain (AID 157); settings: S. cerevisiae mec2-1 strain, stronger effect = higher value
# How it was run: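 Mutant yeast (mec2-1) grown with compound; growth inhibition relative to vehicle control reported.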
# [6] = NCI Yeast Anticancer Drug Screen. Data for the rad14 strain (AID 159);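 note: 0% = growth of vehicle-treated control cultures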; settings: S. cerevisiae rad14 strain growth inhibition, stronger effect = higher value
# How it was run: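 Inhibition of growth is reported for a repair-deficient yeast mutant following compound treatment, calculated relative to cultures that received vehicle.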
# [7] = NCI Yeast Anticancer Drug Screen. Data for the sgs1 mgt1 strain (AID 161);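 note: 0% = growth of cultures given vehicle only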; settings: S. cerevisiae sgs1 mgt1 strain, stronger effect = higher value
# How it was run: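 Yeast cells carrying a defined DNA-repair defect were exposed to test compounds. Growth inhibition was measured relative to vehicle-treated controls.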
# [8] = NCI Yeast Anticancer Drug Screen. Data for the CLN2oe strain (AID 163);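 note: 0% = growth of vehicle-only control cultures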; settings: S. cerevisiae CLN2oe strain, stronger effect = higher value
# How it was run: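 Compounds are applied to yeast harbouring a defined cell-cycle control change; reduced growth compared with vehicle-treated controls gives the value.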
# [9] = NCI Yeast Anticancer Drug Screen. Data for the cln2 rad14 strain (AID 165);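 note: 0% = growth equal to vehicle treated cultures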; settings: S. cerevisiae cln2 rad14 strain, stronger effect = higher value
# How it was run: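 Readout is yeast growth inhibition versus vehicle-treated controls, using a strain with cln2 and rad14 alterations exposed to compound.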
# [10] = NCI Yeast Anticancer Drug Screen. Data for the bub3 strain (AID 167); settings: S. cerevisiae bub3 mutant strain, stronger effect = higher value
# How it was run: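 Mutant yeast screening strain plus compound; vehicle-treated cultures serve as the 0% inhibition reference.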
# [11] = NCI Yeast Anticancer Drug Screen. Data for the mlh1 strain (AID 171);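 note: 0% = growth of vehicle-treated control cultures of the same strain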; settings: S. cerevisiae mlh1 strain growth inhibition, stronger effect = higher value
# How it was run: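 Measured: yeast growth. Reference: vehicle-treated controls. Organism: strain with a defined alteration affecting DNA damage repair or cell cycle control, treated with compound.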
# [12] = NCI Yeast Anticancer Drug Screen. Data for the sgs1 strain (AID 173);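 note: 0% = growth of vehicle-only control cultures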; settings: S. cerevisiae sgs1 mutant, stronger effect = higher value
# How it was run: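 Each compound was added to cultures of the altered yeast strain. Growth was recorded, and inhibition was derived by comparison with vehicle controls.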
# [13] = NCI Yeast Anticancer Drug Screen. Data for the mlh1 rad18 strain (AID 175); settings: S. cerevisiae mlh1 rad18 strain growth inhibition, stronger effect = higher value
# How it was run: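 Genetically defined yeast (DNA repair-deficient) exposed to compounds; growth inhibition determined relative to vehicle.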
# [14] = NCI Yeast Anticancer Drug Screen. Data for the rad18 strain (AID 177); settings: S. cerevisiae rad18 mutant growth inhibition, stronger effect = higher value
# How it was run: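 Vehicle-treated cultures served as the baseline for scoring compound-induced growth inhibition in DNA-repair-mutant yeast.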
# [15] = at 5.0 µM (retest, dose inferred, filed as 0.5)
# [16] = at 50.0 µM (retest, dose inferred, filed as 5.0)
structure (smiles),measurement,setting,value
Oc1ccc(C=Nc2ccccc2O)cc1,growth inhibition,[1]; at 1.2 µM,34%
same,growth inhibition,[1]; at 3.7 µM,52%
same,growth inhibition,[1]; at 11.0 µM,56%
same,growth inhibition,[1]; at 33.0 µM,75% (active)
same,growth inhibition,[1]; at 100.0 µM,88% (active)
same,growth inhibition,[2]; at 1.2 µM,28%
same,growth inhibition,[2]; at 3.7 µM,28%
same,growth inhibition,[2]; at 11.0 µM,25%
same,growth inhibition,[2]; at 33.0 µM,27%
same,growth inhibition,[2]; at 100.0 µM,39%
same,growth inhibition,[3]; at 1.2 µM,35%
same,growth inhibition,[3]; at 3.7 µM,68%
same,growth inhibition,[3]; at 11.0 µM,90% (active)
same,growth inhibition,[3]; at 33.0 µM,90% (active)
same,growth inhibition,[3]; at 100.0 µM,94% (active)
same,growth inhibition,[4]; at 1.2 µM,68%
same,growth inhibition,[4]; at 3.7 µM,85% (active)
same,growth inhibition,[4]; [15],13%
same,growth inhibition,[4]; at 11.0 µM,81% (active)
same,growth inhibition,[4]; at 33.0 µM,84% (active)
same,growth inhibition,[4]; [16],80% (active)
same,growth inhibition,[4]; at 50.0 µM,78.8% (active)
same,growth inhibition,[4]; at 100.0 µM,90% (active)
same,growth inhibition,[5]; at 1.2 µM,23%
same,growth inhibition,[5]; at 3.7 µM,29%
same,growth inhibition,[5]; [15],26%
same,growth inhibition,[5]; at 11.0 µM,33%
same,growth inhibition,[5]; at 33.0 µM,44%
same,growth inhibition,[5]; [16],14%
same,growth inhibition,[5]; at 50.0 µM,23%
same,growth inhibition,[5]; at 100.0 µM,65%
same,growth inhibition,[6]; at 1.2 µM,17%
same,growth inhibition,[6]; at 3.7 µM,16%
same,growth inhibition,[6]; at 11.0 µM,20%
same,growth inhibition,[6]; at 33.0 µM,25%
same,growth inhibition,[6]; at 100.0 µM,38%
same,growth inhibition,[7]; [15],15%
same,growth inhibition,[7]; [16],42%
same,growth inhibition,[7]; at 50.0 µM,28.8%
same,growth inhibition,[8]; at 1.2 µM,47%
same,growth inhibition,[8]; at 3.7 µM,58%
same,growth inhibition,[8]; at 11.0 µM,60%
same,growth inhibition,[8]; at 33.0 µM,56%
same,growth inhibition,[8]; at 100.0 µM,64%
same,growth inhibition,[9]; [15],11%
same,growth inhibition,[9]; [16],31%
same,growth inhibition,[9]; at 50.0 µM,1.55%
same,growth inhibition,[10]; at 1.2 µM,75% (active)
same,growth inhibition,[10]; at 3.7 µM,82% (active)
same,growth inhibition,[10]; [15],55%
same,growth inhibition,[10]; at 11.0 µM,81% (active)
same,growth inhibition,[10]; at 33.0 µM,83% (active)
same,growth inhibition,[10]; [16],86% (active)
same,growth inhibition,[10]; at 50.0 µM,80.3% (active)
same,growth inhibition,[10]; at 100.0 µM,92% (active)
same,growth inhibition,[11]; at 1.2 µM,32%
same,growth inhibition,[11]; at 3.7 µM,45%
same,growth inhibition,[11]; at 11.0 µM,36%
same,growth inhibition,[11]; at 33.0 µM,45%
same,growth inhibition,[11]; at 100.0 µM,73% (active)
same,growth inhibition,[12]; at 1.2 µM,32%
same,growth inhibition,[12]; at 3.7 µM,36%
same,growth inhibition,[12]; at 11.0 µM,37%
same,growth inhibition,[12]; at 33.0 µM,51%
same,growth inhibition,[12]; at 100.0 µM,67%
same,growth inhibition,[13]; [15],48%
same,growth inhibition,[13]; [16],86% (active)
same,growth inhibition,[13]; at 50.0 µM,70% (active)
same,growth inhibition,[14]; at 1.2 µM,61%
same,growth inhibition,[14]; at 3.7 µM,78% (active)
same,growth inhibition,[14]; at 11.0 µM,76% (active)
same,growth inhibition,[14]; at 33.0 µM,75% (active)
same,growth inhibition,[14]; at 100.0 µM,85% (active)
